The text below walks through data of PubChem BioAssay (NCI).

This is part of a sample that, as a whole, favours compounds with a hit. Of some 79,000 tested, about 15% had one in any assay. Values without a mark were called inactive. Calls of active or inactive are those of the source. No stated cut-off is given here; in the data, active means growth inhibition above about 70%; inactive means the rest.

A short description of assay [1]: NCI Yeast Anticancer Drug Screen. Data for the rad50 strain (AID 155).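 Further: 0% = growth of vehicle-only cultures of the same strain.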 The conditions noted are these: S. cerevisiae rad50 strain growth inhibition, active compounds read high; at 50.0 µM unless noted. Summed up: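 Cells are treated with compound, grown, and their growth is then scored against vehicle-only cultures of the same repair-deficient yeast strain.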
Assay [2] is described as follows: NCI Yeast Anticancer Drug Screen. Data for the mec2-1 strain (AID 157). The conditions noted are these: S. cerevisiae mec2-1 strain, active compounds read high; at 50.0 µM unless noted. In outline: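 mec2-1 yeast strain, carrying an alteration in DNA damage repair or cell cycle control, was exposed to compounds; growth inhibition was measured relative to vehicle-treated controls.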

The nature of assay [3]: NCI Yeast Anticancer Drug Screen. Data for the sgs1 mgt1 strain (AID 161).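 Further: 0% = growth of cultures given vehicle only.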 Conditions: S. cerevisiae sgs1 mgt1 strain, active compounds read high; at 50.0 µM unless noted. Summed up:
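This yeast growth screen uses a strain with defined DNA-repair lesions; compound-treated growth is compared with vehicle-treated growth.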

Assay [4] is described as follows: NCI Yeast Anticancer Drug Screen. Data for the cln2 rad14 strain (AID 165).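 Further: 0% = growth equal to vehicle treated cultures.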 Conditions: S. cerevisiae cln2 rad14 strain, active compounds read high; at 50.0 µM unless noted. In outline:
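Yeast carrying cln2 and rad14 alterations (cell cycle control and DNA damage repair) were exposed to compounds. Growth inhibition was measured against vehicle-treated controls.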

A short description of assay [5]: NCI Yeast Anticancer Drug Screen. Data for the bub3 strain (AID 167). Conditions: S. cerevisiae bub3 mutant strain, active compounds read high; at 50.0 µM unless noted. In outline: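 Part of a panel of yeast mutants defective in DNA damage repair or cell cycle regulation. Each strain is grown with compound, and inhibition is calculated relative to solvent-treated cultures.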

Assay [6] is described as follows: NCI Yeast Anticancer Drug Screen. Data for the mlh1 rad18 strain (AID 175). Conditions: S. cerevisiae mlh1 rad18 strain growth inhibition, active compounds read high; at 50.0 µM unless noted. Summed up: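 Growth inhibition of the yeast strain was measured after compound exposure and expressed relative to vehicle-treated controls. The strain carries defined defects in DNA damage repair.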

For `N#Cc1[nH]c(=O)n(-c2ccccc2)c1N`, the growth inhibition was -40.2% in assay [1]; -57.8% in assay [2]; -60.2% in assay [3]; -22.4% in assay [4]; -17.2% in assay [5]; -37% in assay [6].

With `O=C(O)C(c1ccccc1)N1C(=O)C(Cl)=C(Cl)C1=O` (stereo not given), the growth inhibition is -0.1% in assay [1]; -6.35% in assay [2]; 1.4% in assay [3]; -10.8% in assay [4]; 1.15% in assay [5]; 10.8% in assay [6].

Turning to `CC1(C)Oc2nc[nH]c(=O)c2C1c1ccccc1` (stereo not given), the growth inhibition in assay [1] was 2.55%; in assay [2] it was -4.5%; in assay [3], -0.4%; in assay [4], -20.1%; in assay [5], -19.4%; in assay [6], 5.35%.

Take `OC[C@H]1N[C@H](CO)[C@@H](O)[C@H]1O`: the growth inhibition in assay [1] was 1.7%; in assay [2], -10.2%; in assay [3], 4.35%; in assay [4], 16.8%; in assay [5] it was -15.6%; in assay [6], 10.2%.

`COC(=O)c1ccccc1NS(=O)(=O)c1ccc(Cl)cc1`: the growth inhibition is 42.2% in assay [1]; 66.1% in assay [2]; 75.7% (active) in assay [3]; 47.8% in assay [4]; 93% (active) in assay [5]; 82.2% (active) in assay [6].

As for `COc1cccc(OC)c1NC(=O)C(=O)Nn1c(NNC(=O)c2ccncc2)nc2ccccc2c1=O`, the growth inhibition in assay [1] was 28.6%; in assay [2], 26.5%; in assay [3], 4.65%; in assay [4], -30.1%; in assay [5], 35%; in assay [6], 38.4%.

As to `N#CC1C(c2ccc(Cl)cc2)C(C(N)=O)C(=O)NC1(O)c1ccccc1` (stereo not given), the growth inhibition in assay [1] is -1.45%; in assay [2], -5.4%; in assay [3] it was 8.45%; in assay [4], 8.95%; in assay [5], 4.15%; in assay [6] it was 15.6%.

On to `CCOc1ccc2c(c1)S(=O)(=O)OC2=O`, for which the growth inhibition is -11.1% in assay [1]; 0.6% in assay [2]; 7% in assay [3]; 25.6% in assay [4]; 5.2% in assay [5]; 2.35% in assay [6].

As for `CCCCCCCCCOc1ccc(C=Nc2ccc(C)cc2)cc1`, the growth inhibition is -4.3% in assay [1]; 7.8% in assay [2]; -2.55% in assay [3]; -18.9% in assay [4]; -10.9% in assay [5]; -4.65% in assay [6].

`CC1=CCC(CC2CO2)C1(C)C` (stereo not given): the growth inhibition is -27.6% in assay [1]; -48.4% in assay [2]; -17.2% in assay [3]; -9.95% in assay [4]; -35.2% in assay [5]; -31.1% in assay [6].

With `CS/C(C)=N/OC(=O)NCCCCNc1ccc(N=[N+]=[N-])cc1`, the growth inhibition is 13.9% in assay [1]; -4.15% in assay [2]; 5.4% in assay [3]; 36.7% in assay [4]; 4.5% in assay [5]; 0.6% in assay [6].

As to `O=C(ON=C1C=CC(=NOC(=O)c2ccccc2)C=C1)c1ccccc1`, the growth inhibition in assay [1] is 10.2%; in assay [2], -20.6%; in assay [3] it was 9.35%; in assay [4] it was 17.3%; in assay [5], 1.15%; in assay [6], 7.6%.

Consider `Cc1cc(Cl)ccc1NC(=O)C1C(=O)N(c2ccc(Cl)cc2C)C(=O)/C1=N\N` (stereo not given), for which the growth inhibition in assay [1] is 0.65%; in assay [2], -31.4%; in assay [3], 10.4%; in assay [4], -18.9%; in assay [5], -9.1%; in assay [6], 9.7%.

For the molecule `Cc1cccc(NC(=O)c2ccc(Cl)cc2Cl)c1`, the growth inhibition in assay [1] was 9.1%; in assay [2], 14.1%; in assay [3], 6.8%; in assay [4], 13.6%; in assay [5], 21.3%; in assay [6] it was 22.2%.

For `C=CC(=O)NC12CC3CC(CC(C3)C1)C2`, the growth inhibition in assay [1] is -4.45%; in assay [2], -0.3%; in assay [3], -8.1%; in assay [4], -23.9%; in assay [5], -15.6%; in assay [6], 0.05%.

For the molecule `O=C(/C=C\c1ccc(Cl)c(Cl)c1)/C=C/c1ccc(Cl)c(Cl)c1`, the growth inhibition is 25.5% in assay [1]; 4.75% in assay [2]; 26.4% in assay [3]; 9.55% in assay [4]; 39% in assay [5]; 16.6% in assay [6].

Consider `CN(C)Cc1ccccc1`, for which the growth inhibition in assay [1] was 28.8%; in assay [2], 15.8%; in assay [3] it was 14.8%; in assay [4], -58%; in assay [5], 11.1%; in assay [6], 17.6%.

As to `COc1ccc(-c2oc(=O)cc(-c3ccccc3)c2-c2ccccc2)cc1`, the growth inhibition in assay [1] is 22.6%; in assay [2], -11.6%; in assay [3] it was 16.2%; in assay [4] it was 4.2%; in assay [5], -3.55%; in assay [6] it was 14.7%.

`COc1ccc(/C=N/NS(=O)(=O)c2ccc(NC(C)=O)cc2)cc1`: the growth inhibition was -15.2% in assay [1]; -30.1% in assay [2]; 16.4% in assay [3]; 22.8% in assay [4]; -21.8% in assay [5]; -9.15% in assay [6].

As for `CC(=O)NNc1nc(C)c(C(=O)/C=C/c2ccc(NC(C)=O)cc2)s1`, the growth inhibition in assay [1] is 21.9%; in assay [2] it was 16.1%; in assay [3], 0.3%; in assay [4] it was 9.15%; in assay [5] it was 22.2%; in assay [6], 31.5%.
